Here are results for 42 compounds from PubChem BioAssay AID1259417 (TB Discovery Research, Infectious Disease Research Institute, 2018).

This test can be described thus: M. tuberculosis growth inhibition, HTS (AID 1259417).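 Further: bacteria grown with compound for 5 days at 37 °C.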 The settings on record: stronger effect = higher value, concentration not given here.
The mark [1] stands for this setting: M. tuberculosis DsRed fluorescence growth inhibition.
[2] abbreviates: M. tuberculosis growth inhibition.

Hit rate of the full screen: of about 1,100 compounds, about 760 (69%) were called active. How the calls were made is not given here. So high a share suggests a set chosen from earlier hits. The list shows a part of the results.

In the case of `O=C(Nc1nnc(-c2ccc(Cl)s2)o1)C1CCCCC1`, the inhibition (usually the relative decrease from the control value, in per cent) runs as follows: under setting [1], 49.3% (active); under setting [2], 59.3%.
Taken in the same sequence, the figures for `Cc1cc(C(C)(C)C)ccc1OCCCCn1ccnc1` were 99.4% (active) and 99.7%.
Taken in the same sequence, the figures for `COc1ccc2c(c1)CCC1Sc3ccccc3N=C21` (centres undefined) were 1.21% (inactive) and 17%.
With `O=C(/C=C/c1ccco1)Nc1nc(-c2ccccn2)cs1`, the inhibition under setting [1] is 88.5% (active) and the inhibition under setting [2] worked out at 89%.
The matching figures for `CSc1ccc(C(CC(=O)c2ccccc2)Nc2ccc(F)cc2)cc1` (centres undefined): 19.6% (inactive) and 21.6%.
Taken in the same sequence, the figures for `O=C1N(c2ccc3c(c2)OCCO3)C(c2ccccc2)C1(F)F` (centres undefined) were 36.5% (active) and 75.8%.
The matching figures for `COc1cc(NC(=O)CC23CC4CC(CC(C4)C2)C3)ccc1NC(=O)c1ccco1`: -10.9% (inactive) and -3.8%.
`O=C(Nc1nnc(-c2ccc(Br)cc2)o1)c1ccccc1F`: the inhibition under setting [1] is 80.9% (active) and the inhibition under setting [2] was 94.2%.
The matching figures for `O=C(NCCSc1c[nH]c2ccccc12)c1cc2ccccc2oc1=O`: 20.8% (active) and 42.8%.
Taken in the same sequence, the figures for `O=C(Nc1nnc(-c2ccc(Cl)cc2)o1)c1ccc(Br)cc1` were 94.3% (active) and 95.3%.
Turning to `COC(=O)C(C)Oc1ccc2c(=O)c(Oc3ccccc3Br)coc2c1` (centres undefined), the inhibition is 59.3% (active) under setting [1] and 82.3% under setting [2].
On to `NC(=O)c1c(NC(=O)c2c(F)c(F)c(F)c(F)c2F)sc2c1CCCCCC2`, for which the inhibition by setting is: under setting [1], 43.3% (active); under setting [2], 78.9%.
Taken in the same sequence, the figures for `COc1ccc(Nc2cc(C)nc3c2ccc2ccccc23)cc1` were 18.8% (inactive) and 19.5%.
The matching figures for `O=C(Nc1nc(-c2ccccc2)c(-c2ccccc2)o1)c1ccc(F)cc1`: 93.6% (active) and 93.3%.
In the case of `COc1ccc(Cc2nnc(SCC(=O)NCCc3ccccc3)o2)cc1`, the inhibition was 98% (active) under setting [1] and 96.2% under setting [2].
The matching figures for `CC(C)(C)c1ccc(C(=O)N2N=C(c3ccccc3)CC2(O)C(F)(F)F)cc1` (centres undefined): 2.12% (inactive) and -7.59%.
Taken in the same sequence, the figures for `O=C(c1ccc(NC(=O)C2(c3ccccc3)CCCC2)cc1)N1CCCCC1` were 99.8% (active) and 99.3%.
As for `Cc1ccc(Nc2ccc(-n3ccnc3)nn2)cc1Cl`, the inhibition was 42% (active) under setting [1] and 27.3% under setting [2].
The matching figures for `CCOC(=O)COc1ccc2c(=O)c(-c3ccccc3)coc2c1`: 96% (active) and 97%.
Taken in the same sequence, the figures for `Cc1ccc(-c2nnc(N3CCN(C(=O)c4ccco4)CC3)c3ccccc23)cc1` were 3.3% (inactive) and -1.04%.
Take `O=C(Nc1nnc(-c2ccc(Cl)s2)o1)c1ccc([N+](=O)[O-])o1`: the inhibition reads like this: under setting [1], 95.4% (active); under setting [2], 87.9%.
The matching figures for `Cc1ccc(C)c(-c2nnc(NC(=O)c3ccccc3F)o2)c1`: 80.6% (active) and 85.5%.
The matching figures for `Cc1ccc(C)c(-c2nnc(NC(=O)C3CC3)o2)c1`: 51.8% (active) and 83.4%.
As for `Cn1nc([N+](=O)[O-])nc1Sc1ncnn1-c1ccccc1`, the inhibition under setting [1] was 97.1% (active) and the inhibition under setting [2] was 95%.
The matching figures for `CCC(C)c1ccc(O)c(NC(=S)NC(=O)c2cccnc2)c1` (centres undefined): 99.4% (active) and 99.7%.
Taken in the same sequence, the figures for `CNC(=O)c1c(NC(=O)c2cccc(C)c2)sc2c1CCC2` were 9.53% (inactive) and -24.5%.
Regarding `CCCc1cc(-c2nc(-c3ccc(Br)cc3)cs2)ccn1`, the inhibition is 98.5% (active) under setting [1] and 100% under setting [2].
The matching figures for `Cc1cc(C(C)(C)C)ccc1OCCOCCn1ccnc1`: 99.2% (active) and 100%.
Taken in the same sequence, the figures for `CC(C)(C)c1cc(Cl)ccc1OCCCCn1ccnc1` were 99.7% (active) and 99.7%.
The matching figures for `O=C(Oc1cccc2cccnc12)c1ccc(Cl)c(S(=O)(=O)N2CCOCC2)c1`: 100% (active) and 101%.
As for `O=C(C1CCN(c2nnc(-n3cccc3)s2)CC1)N1CCN(c2cccc(C(F)(F)F)c2)CC1`, the inhibition under setting [1] was 68.1% (active) and the inhibition under setting [2] was 27.8%.
Taken in the same sequence, the figures for `O=C(NCc1ccco1)c1cc([N+](=O)[O-])cc([N+](=O)[O-])c1` were 97.8% (active) and 93.5%.
The matching figures for `Cc1cccc(N2CCN(c3ncnc4sc5c(c34)CCCC5)CC2)n1`: 7.93% (inactive) and -17.2%.
Taken in the same sequence, the figures for `Cc1nn(Cc2ccccc2Cl)c2sc(C(=O)NCc3ccc4c(c3)OCO4)cc12` were -3.53% (inactive) and -15.9%.
Turning to `CCn1nnc(NC(=O)c2sc3ccccc3c2Cl)n1`, the inhibition was 41.4% (active) under setting [1] and 47.8% under setting [2].
Taken in the same sequence, the figures for `Cc1ccc(-c2ccc(C=CC(=O)c3ccco3)o2)cc1` were 9.38% (inactive) and 20.8%.
Taken in the same sequence, the figures for `COC(=O)COc1cccc(NC(=O)c2ccc(Cl)cc2)c1` were 50% (active) and 72.5%.
Turning to `N#Cc1c(SCC(N)=O)nsc1SCc1ccccc1Cl`, the inhibition runs as follows: under setting [1], 20.8% (active); under setting [2], 61.7%.
Taken in the same sequence, the figures for `C=CCOC(=O)COc1ccc2cc(-c3ccc(OC)cc3)c(=O)oc2c1` were 97.2% (active) and 98.4%.
The matching figures for `O=S(=O)(Nc1cccc2cccnc12)c1ccc(Br)cc1`: 73.1% (active) and 91.6%.
Taken in the same sequence, the figures for `COC(=O)CSc1nnc(NC(=O)c2ccc(Cl)cc2)s1` were 88.6% (active) and 86.6%.
As to `O=C(Nc1nnc(-c2ccc3c(c2)CCCC3)o1)c1ccc(Cl)s1`, the inhibition under setting [1] is 95.5% (active) and the inhibition under setting [2] is 90.6%.
